# Most compounds without a hit are left out; they make up all but 5.4% or so of the library.
# ALOX12 inhib: inhibitors of human 12-lipoxygenase (ALOX12) | 150,000 tested, 0.12% active | purified 12-hLO, xylenol orange hydroperoxide absorbance | Potency, µM (series often up to 57.1 µM), inactives show at the top dose activity change, negative = inhibition, hits mostly inhibitors | P18054; note: potency is the fitted concentration of half-maximal effect; nearly all actives have a fitted effect of over 55% in size
#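 Lipoxygenase turnover measured by absorbance at 573 and 405 nm after Fe-XO development. Human 12hLO 150 nM, arachidonate 40 uM, pH 7.0 Hepes buffer with detergent; 15 min compound preincubation, 30 min reaction.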
# IMPase inh: IMPase inhibition in cells; 120,000 tested, under 10 active; inhibition (IP1 accumulation), % at 46.1 µM; CHO-M1 cells, IP1 accumulation, HTRF TR-FRET ratio; P97697; active = well fitted curve in the direction sought with a large enough effect in the signal ratio, not every such curve was filed as active; inconclusive = small, poorly fitted or top-dose-only effect, or a change in a side signal; inactive = no such curve, though single readings can be large or run the other way; the % refers to the signal ratio;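 note: cells stimulated with carbachol in lithium chloride buffer; plate controls were DMSO basal wells for no effect and reference inhibitor wells for full effect; higher means more IMPase inhibition seen as more IP1 and lower FRET ratio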
# Target sequence (P97697 whole entry, looked up): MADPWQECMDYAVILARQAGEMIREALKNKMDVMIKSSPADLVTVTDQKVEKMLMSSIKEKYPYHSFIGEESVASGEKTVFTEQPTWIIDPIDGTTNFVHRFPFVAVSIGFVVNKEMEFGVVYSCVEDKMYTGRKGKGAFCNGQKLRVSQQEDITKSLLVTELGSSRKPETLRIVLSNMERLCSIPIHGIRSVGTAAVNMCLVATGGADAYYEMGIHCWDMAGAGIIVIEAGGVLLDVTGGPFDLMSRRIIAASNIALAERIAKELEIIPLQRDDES
#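 Cellular IMPase inhibition is scored as a rise in cytosolic IP1, detected by competitive TR-FRET between d2-labelled IP1 and a europium anti-IP1 antibody. M1-expressing CHO cells were stimulated with carbachol for 30 min at 37C, with lithium (50 mM LiCl) present in the buffer.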
# HPGD block: HPGD (human) dehydrogenase inhibition; 150,000 tested, 4.3% active; purified HPGD, NADH fluorescence kinetic, PGE2 substrate; Potency, µM, without a hit: top-dose activity change, negative = inhibition, actives largely listed as inhibitors; AID 894; active = well fitted inhibition curve with a large enough effect, not every such curve was filed as active; inconclusive = small, poorly fitted or top-dose-only effect, or another doubt; inactive = no such curve, though single readings can be large or run the other way; note: potency is the fitted concentration of half-maximal effect
# Target sequence (P15428 whole entry, looked up): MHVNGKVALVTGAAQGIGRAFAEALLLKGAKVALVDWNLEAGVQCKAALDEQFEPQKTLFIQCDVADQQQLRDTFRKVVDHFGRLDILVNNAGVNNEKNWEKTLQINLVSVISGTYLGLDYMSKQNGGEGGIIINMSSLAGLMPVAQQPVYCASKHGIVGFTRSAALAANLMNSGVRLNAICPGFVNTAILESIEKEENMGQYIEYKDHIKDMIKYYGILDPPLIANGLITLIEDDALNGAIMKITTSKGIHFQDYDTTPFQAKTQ
#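 NADH formation kinetics: reaction with 30 uM PGE2 and 1 mM NAD+ (final), 20 nM enzyme, Tris-HCl pH 8 with Tween 20, after 15 min compound preincubation at room temperature. Fluorescence change, last versus first of five reads.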
# PNC inhibitor: blocks assembly of the perinucleolar compartment. PC3M PTB-GFP, PNC prevalence imaging, 16 h; active compounds read low. activity change (PNC), negative = inhibition, % at 10 µM. 140,000 tested, 3.1% active. AID 2417;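 active = readout at or below -70, meaning at least 70% loss of cells showing the perinucleolar compartment, a nuclear body marking cancer cells; inconclusive = readout between -30 and a set limit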;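 note: plate controls were DMSO wells for no effect and camptothecin positive control wells for full effect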
#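 PC3M cells stably expressing PTB-GFP, 750–1000 cells/well, treated 16 h at 37 °C with compound (23 nl of library stock), in duplicate. After paraformaldehyde fixation and Hoechst stain, imaged at 20x; PNC prevalence scored by image analysis.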
# 15-hLO-2 inh: 15-hLO-2 (ALOX15B) enzyme inhibition | 110,000 tested, 0.56% active | O15296 | AID 881 | purified 15hLO-2, xylenol orange hydroperoxide absorbance | Potency, µM (top dose mostly 57.1 µM), for inactives: at the top dose activity change, negative = inhibition, most hits filed as inhibitors; note: potency is the fitted concentration of half-maximal effect; nearly all actives have a fitted effect of over 60% in size
#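 Screening format was qHTS against 50 nM purified 15hLO-2 in Hepes pH 7.5 with detergent. Activity follows hydroperoxide formation from 45 uM arachidonic acid, measured as 573:405 nm absorbance ratio of the ferric-xylenol orange complex.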
# IMPase Li cell: membrane-permeable IMPase blocker, potentiated with lithium; Potency, µM (highest dose often 59.4 µM), for the others: at the highest dose activity, negative = IMPase inhibition, actives largely listed as inhibitors; CHO-M1 cells, IP1 TR-FRET (IP-One), carbachol + lithium; 210,000 tested, 0.35% active;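 note: IP1 builds up when IMPase is blocked and the TR-FRET signal falls; potency is the fitted concentration of half-maximal effect; plate controls were basal vehicle for no effect and high inhibitor control for full effect; nearly all actives have a fitted effect of over 50% in size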
#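 CHO cells stably expressing M1 receptor (2000/well, cultured 16–30 h) treated 30 min at 37C with compound plus low lithium. Cytosolic IP1 by TR-FRET (665/620 ratio and 620 channel) after 10 min lysis; AC50 by Hill fit.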
# * hit, by the source's call; u = inconclusive; x = no result shown; [ ] = remark or other dose. Unless noted, calls come from the whole dose curve; as a rule, active = well fitted curve in the direction sought with a large enough effect; inconclusive = small, poorly fitted or top-dose-only effect, or another doubt; inactive = no such curve, though single readings can be large; an effect the other way counts as inactive or inconclusive. Unless noted, % is set by controls: 0 for no effect and ±100 for the full control effect.
SMILES,ALOX12 inhib,IMPase inh,HPGD block,PNC inhibitor,15-hLO-2 inh,IMPase Li cell
CSc1nc(N)nc(SCCS(=O)(=O)c2ccc(Cl)cc2)c1C#N,-12%,14,-29%,223,x,14%
CCc1ccc(NC(=O)c2cnn3c(C(F)F)cc(C)nc23)cc1,x,x,x,x,x,14%
CCN(CC)c1ccc2cc(-c3nnc(-c4ccccc4)o3)c(=O)oc2c1,1%,0,-16%,-100*,x,-5%
O=S(=O)(NC1CCCCC1)c1ccc(-c2csnn2)s1,-6%,7,14µM*,7,-7%,14%[38.3 µM]
O=C(CSC1=NC2(CCCCCC2)N=C1c1ccccc1)Nc1ccc2c(c1)OCCO2,-7%,x,-14%,-119*,x,18%
COc1ccc2c(c1OC)C(=O)OC2CC(=O)c1ccc(O)c(O)c1 (centres undefined),u,7,u,4,-6%,-9%[38.3 µM]
O/N=C/c1ccccc1Oc1ccccc1,-1%,-2,16µM*,-22,-6%,7%
COc1cccc(C2C(C(=O)c3cccs3)=C(O)C(=O)N2c2cc(C)on2)c1 (centres undefined),-2%,u,-25%,31,-16%,10µM*
Cc1nc(Cl)c2c(n1)N(CC(N)=O)C(=O)CO2,4%,x,-6%,-109*,x,2%
COc1ccc(NC(=O)CSc2ccccn2)cc1,11%,u,25µM*,-16,x,5%
O=[N+]([O-])c1ccccc1/C=C/C=N/n1c(-c2ccco2)n[nH]c1=S,x,x,x,x,x,1%
Cc1c(C(=O)Nc2ccc(-c3nnc4n3CCCCC4)cc2)oc2ccc(Br)cc12,-1%,x,u,-14,x,6%
CCc1c(C)nc2ncnn2c1Nc1ccc(C(C)=O)cc1,1%,-3,-20%,-111*,-7%,48%[38.3 µM]
CNc1nc(Sc2cccc(C(F)(F)F)c2)cc(C(F)(F)F)n1,2%,28,u,116,-4%,27%[38.3 µM]
O=C(/C=C/c1ccco1)Nc1ccc(C(=O)N2CCOCC2)cc1,0%,x,18µM*,14,x,2%
O=C(NS(=O)(=O)c1ccccc1)c1ccccc1F,2%,-2,u,-122*,10%[2.29 µM],16%[38.3 µM]
CC(C)CNC(=O)CSc1nnc(-c2cccc(S(=O)(=O)N3CCCCC3)c2)o1,-4%,u,-22%,-128*,-7%,u
C=CCSc1nnc(NC(=O)c2cccc(S(=O)(=O)N3CCOCC3)c2)s1,1%,8,3.5µM*,-28,-11%,14%[38.3 µM]
COc1cc(/C=C(\C#N)C(=O)N2CCOCC2)cc(Br)c1O,-3%,x,25µM*,u,x,11%
COc1cccc(-c2ccc3c(N)c(C(=O)c4ccc(F)cc4)sc3n2)c1,x,-13,x,x,x,x
COc1cc(NC(=O)Cn2c(=O)n(Cc3ccccc3Cl)c(=O)c3cc(OC)c(OC)cc32)cc(OC)c1,x,-7,x,x,x,x
CCOc1ccc2nc3sc(C(=O)N4CCN(C)CC4)c(N)c3cc2c1,-8%,11,14µM*,-1,22%,27%[38.3 µM]
CCOc1cc(NC(=O)C2CCCO2)c(OCC)cc1NC(C)=O (centres undefined),-6%,-3,-6%,-94*,-4%,6%[38.3 µM]
CCCSc1ncnc2c1oc1ccccc12,-5%,5,20µM*,24,3%,u
COc1ccc(C2CC(=O)N3CN(c4ccc(C)c(Cl)c4)CSC3=C2C#N)cc1 (centres undefined),-27%,-2,u,63,16µM*,-22%[38.3 µM]
SMILES,ALOX12 inhib,IMPase inh,HPGD block,PNC inhibitor,15-hLO-2 inh,IMPase Li cell
CN1C(=O)/C(=C/c2ccccc2OCc2ccc(C(=O)O)cc2)NC1=S,x,x,x,x,x,18%
CCCNC(=O)c1ccc(N(Cc2ccccc2)S(C)(=O)=O)cc1,2%,-2,-12%,-112*,-4%,2%[38.3 µM]
COc1ccc(NC(=O)CSc2nc3ccccc3nc2N2CCC(C)CC2)cc1,x,16,x,x,x,x
CCOC(=O)N1CCN(CCC(=O)Nc2cccc(F)c2)CC1,x,5,x,x,x,x
Cc1cc(Cl)ccc1Oc1ncnc2oc(-c3ccccc3)cc12,1%,-4,u,-94*,25%,-2%[38.3 µM]
O=C(NCc1ccco1)c1c(F)cccc1Cl,-2%,x,14µM*,-19,x,4%
N[C@@H](CSCc1ccccc1)C(=O)O,-2%[11.4 µM],x,-1%,x,-1%[11.4 µM],-1%
CC(C)c1ccc2oc(-c3ccc(NC(=O)c4cccc(Br)c4)cc3)nc2c1,x,-15,x,x,x,x
CC(=O)OC1CC[C@]2(C)C(CC(OC(C)=O)[C@@]3(C)C4=CC(=O)OC(c5ccoc5)[C@]4(C)CCC23)C1(C)C (some centres undefined),-12%,x,-10%,x,-11%,19%
Cc1c(C(=O)NC(=S)Nc2ccc(NC(=O)c3cccs3)cc2)oc2ccccc12,u,3,2.8µM*,u,7.9µM*,14%[38.3 µM]
CCCCCNC(=O)c1ccccc1SC,-4%,-3,14µM*,-4,-4%,26%[38.3 µM]
O=C1NC(=S)SC1=C1CCCC1,-17%,-1,35µM*,14,-5%,-3%[38.3 µM]
Cc1cc(-c2n[nH]c(=S)n2/N=C/C(Cl)=C/c2ccccc2)n[nH]1,-4%,x,6.3µM*,0,x,9%
CCc1nnc(SCC(=O)NC2CCCCC2)nc1CC,0%,2,u,6,2%[2.29 µM],9%[38.3 µM]
Cn1c(SCc2ccc(C(=O)Nc3nccs3)cc2)nnc1-c1ccccc1,10%,1,14µM*,20,7%,23%[38.3 µM]
O=C(COC(=O)Cc1c(Cl)cccc1Cl)NCCC1=CCCCC1,-4%,13,13µM*,26,x,-7%
Cc1ccc(NC(=O)c2c(NC(=O)c3ccccc3Cl)sc3c2CCC3)cc1,x,-2,x,x,x,x
CCn1c(SCC(=O)c2ccc(C)cc2)nnc1-c1ccncc1,3%,5,32µM*,-2,0%,14%[38.3 µM]
